Compound activity deposited in PubChem BioAssay by Fisher Drug Discovery Resource Center.
mcGAS inh – blocks mouse cGAS activity. Q8C6L5. recombinant cGAS, Kinase-Glo ATP depletion luminescence. hit rate 0.15% among 160,000. inhibition, % at 12.5 µM. AID 1259399
hcGAS lum – blocks human cGAS activity; recombinant h-cGAS, ATP depletion, Kinase-Glo luminescence; inhibition, % at 12.5 µM; hit rate 0.081% among 290,000
Target sequence (Q8N884 whole entry, looked up): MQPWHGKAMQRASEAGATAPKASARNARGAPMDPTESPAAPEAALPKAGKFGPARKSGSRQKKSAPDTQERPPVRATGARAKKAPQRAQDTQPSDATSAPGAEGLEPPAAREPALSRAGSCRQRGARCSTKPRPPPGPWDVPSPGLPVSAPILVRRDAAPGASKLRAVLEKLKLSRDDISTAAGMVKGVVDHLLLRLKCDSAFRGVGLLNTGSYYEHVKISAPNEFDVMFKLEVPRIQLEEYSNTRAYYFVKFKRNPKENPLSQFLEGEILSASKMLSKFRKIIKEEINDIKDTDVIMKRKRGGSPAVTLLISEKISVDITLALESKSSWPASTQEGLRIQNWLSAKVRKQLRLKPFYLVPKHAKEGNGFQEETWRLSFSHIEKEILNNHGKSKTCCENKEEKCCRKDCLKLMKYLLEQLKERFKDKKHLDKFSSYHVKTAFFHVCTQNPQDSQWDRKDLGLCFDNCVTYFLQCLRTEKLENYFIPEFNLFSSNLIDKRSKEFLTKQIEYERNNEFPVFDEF
NPYLR7 agonist – mosquito NPYLR7 agonism | HEK293T NPYLR7/Galpha15, GCaMP6s calcium fluorescence | activation, % at 10 µM | hit rate 0.15% among 270,000 | AID 1259423; in the data active means activation above about 40%
Each line names hits and unclear results; the compound was inactive in the other large screens; ! = a repeat was not active. Compounds with a hit are over-represented: about 0.24% of the library has one in this group of screens. Unless noted, no stated cut-off is given here; in the data, active means inhibition above about 40%; inactive means the rest.

CNc1ccc(-c2ccc(OC)nc2)cn1	none (no result: mcGAS inh)
O=C1CSC(=S)N1N=Cc1cc(Br)c(O)c(Br)c1	mcGAS inh 60, hcGAS lum 43, NPYLR7 agonist 67
COc1cccc(-c2[nH]nc3c2C(c2nc(C)n4ccccc24)CC(=O)N3)c1 (configuration not stated)	none (no result: mcGAS inh)
CCCCN=C(N)N=C(N)N	none (no result: mcGAS inh)
CC1(C)CC(=O)C2C(=Nc3[nH]c(=S)[nH]c(=O)c3C2c2ccc3c(c2)OCO3)C1 (configuration not stated)	NPYLR7 agonist 43.0
CCOC(=O)C1=C(C)NC(C)=C(C(=O)OCC)C1c1cc(Cl)ccc1OC(F)F	NPYLR7 agonist 50
CCOc1cc(-c2nn(CN3CCOCC3)c(=S)o2)cc(OCC)c1OCC	none (no result: mcGAS inh)
CCOC(=O)C1=C(O)/C(=C\c2cc(OC)cc(OC)c2)SC1=Nc1ccccc1F	none
Nc1nnc(-c2ccccc2)o1	none (no result: mcGAS inh)
NS(=O)(=O)c1ccc(NC(NC(=O)c2ccco2)C(=O)c2ccc(Cl)cc2)cc1 (configuration not stated)	NPYLR7 agonist 44.7 (no result: mcGAS inh)
O=C(O)c1ccc(-n2c(O)c(C=C3C=Nc4ccccc43)sc2=S)cc1	none
COC(=O)C(C)Sc1nc2sc3c(c2c(=O)n1Cc1ccccc1)CCC3 (configuration not stated)	none (no result: mcGAS inh)
FC(F)(F)c1cc(-c2ccccc2)nc2ncnn12	none
COc1ccc(C=CC(=O)c2ccc(I)cc2)cc1O	none
O=C(N=Nc1c(O)[nH]c2ccc(Br)cc12)c1ccccc1Cl	NPYLR7 agonist 71.8
N#CC1C(=N)SC(=N)C(C#N)C1c1cccs1 (configuration not stated)	mcGAS inh 70, hcGAS lum 74
COc1cc(N2CCN(Cc3cccc(OC)c3F)CC2)nc(OC)n1	none
O=C1NC(=O)C2C1Sc1[nH]c(=O)sc1C2c1ccco1 (configuration not stated)	hcGAS lum 45 (no result: mcGAS inh)
CN1CCC(=C2c3ccccc3Sc3ccccc32)CC1	NPYLR7 agonist 54!
CC(=O)[C@@H]1SC(=N)C(C#N)[C@H]1c1cccs1 (some centres not stated)	none
COc1ccccc1NC(=O)N1CCSC1c1cccc(C(F)(F)F)c1 (configuration not stated)	none
O=C1NC(=S)S/C1=C/C=C/c1ccccc1	none
COc1cccc(CNC2CC2)c1OCc1nc(CO)cs1	NPYLR7 agonist 46 (no result: mcGAS inh)
CCN(CC(C)C#N)C(=O)Nc1ccc(-c2csnn2)cc1 (configuration not stated)	none
COc1cc(C=CC(=O)c2ccc(C#N)cc2)ccc1O	none
CCN(Cc1csc(COc2cccc(C)c2C)n1)C(=O)c1ccccc1F	mcGAS inh 88
O=C(O)CN1C(=O)/C(=C\c2ccc(I)cc2)SC1=S	none
COc1ccc(/C=C2\SC(=S)N(C(C)C(=O)O)C2=O)cc1OC (configuration not stated)	none
C[n+]1ccc(C=CC(=O)c2ccc3c4c(cccc24)CC3)cc1	none
N#Cc1cccc(C(=O)N2CCN(C(c3ccccc3)c3ccccc3)CC2)c1	none
CN1CCC2(CC1)CN(C(=O)c1ccc(CN3CCCC3)o1)CCCN2C	none
CSCCC(C(=O)O)N1C(=O)/C(=C/c2ccc(O)cc2)SC1=S (configuration not stated)	NPYLR7 agonist 74
O=C(OCN1C(=O)c2ccccc2C1=O)c1ccccc1	none (no result: mcGAS inh)
O=C(CSc1nnc2ccccn12)Nc1ccc([N+](=O)[O-])cc1Cl	none (no result: mcGAS inh)
COc1ccc(C=CC(=O)c2cccs2)cc1O	mcGAS inh 55
Cc1cccc(NS(=O)(=O)c2c(C)nn(C)c2Cl)c1C(=O)O	none (no result: mcGAS inh)
CCOC(=O)c1c(N=Cc2nc(-c3ccccc3)oc2O)sc(C)c1C	none
COc1cc(/C=C2\SC(=Nc3ccccc3)NC2=O)ccc1OC(=O)C12CC3CC(CC(C3)C1)C2	none
O=C(CSc1nc(=O)n(CC2CCCO2)c2c1CCCC2)N1CCc2ccccc21 (configuration not stated)	none
CCOC(=O)N1CCN(c2ccc(/C=C(\C#N)c3nc4ccccc4n3C)o2)CC1	NPYLR7 agonist 342 (no result: mcGAS inh)
Cc1c(C(=O)N2CCN(C(=O)c3ccc4c(c3)OCO4)CC2)cc(-c2ccccc2)n1-c1ccccc1Cl	none (no result: NPYLR7 agonist)
CCOC(=O)C1=C(COC(=O)c2sccc2-n2cccc2)NC(=O)NC1c1ccc(OC)cc1 (configuration not stated)	none
O=C1/C(=C/c2ccc3ccccc3n2)Oc2cc(O)ccc21	none (no result: mcGAS inh)
CC1CCC2(CC1)NC(=O)N(C(C)C(=O)N1CCc3ccccc3C1)C2=O (configuration not stated)	none
Cc1nc(N)c(C#N)c(-c2cccs2)c1C	none (no result: mcGAS inh)
CCN(CC)c1ccc(/C=C2/SC(=S)N(CC(=O)O)C2=O)cc1	NPYLR7 agonist 42
CN(Cc1ccc(F)cc1)c1ncnc2cc(-c3ccc(F)cc3)sc12	none (no result: mcGAS inh)
